Sampled rows, rich in hits. Any-hit rate of the full collection: about 7.8%.
HCV inhibitor = HCV inhibition. Huh7.5.1 HCVcc-Cre infection, luciferase reporter, 44 h. Potency, µM (top dose mostly 41.8 µM), for inactives: at the top dose activity change, negative = inhibition, most hits filed as inhibitors. 3.4% of 340,000 active. AID 651820; active = well fitted inhibition curve with a large enough effect; inconclusive = small, poorly fitted or top-dose-only effect, or another doubt; inactive = no such curve, though single readings can be large or run the other way; also: potency is read from the fitted curve at half-maximal effect
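HCVcc-Cre virus at an moi near 0.5 was added right after compound to cells cultured 4 h from seeding (1,000 cells/well). Luciferase activity was determined 44 h later, 15 min after substrate addition at RT.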
Vaccinia Venus = inhibitors of vaccinia virus (Venus reporter). AID 720580. Vaccinia virus Venus reporter expression, fluorescence. 0.46% of 330,000 active. Potency, µM (top dose mostly 36.5 µM), for the others: at the top dose activity change, negative = inhibition, hits mostly inhibitors; calls by dose curve; tested in A549 cells; also: potency is read from the fitted curve at half-maximal effect; nearly all actives have a fitted effect of over 30% in size
MARV entry inh = Marburg virus entry inhibition | AID 540276 | Potency, µM (doses to about 37.8 µM), inactives show at the top dose activity change, negative = inhibition, actives largely listed as inhibitors | Marburg virus pseudotyped entry inhibition, cell reporter | 1.8% of 300,000 active; calls by dose curve; tested in HEK293 cells; also: potency is read from the fitted curve at half-maximal effect
LASV entry inh = blocks Lassa virus binding to or entry into cells. Lassa virus pseudotype entry inhibition, cell reporter. Potency, µM (titrated, usually from 37.9 µM), inactives show at the top dose activity change, negative = inhibition, actives largely listed as inhibitors. 1.2% of 300,000 active; calls by dose curve; tested in HEK293 cells; also: potency is read from the fitted curve at half-maximal effect; nearly all actives have a fitted effect of over 50% in size
Vaccinia mCherry = vaccinia inhibition (mCherry reporter). Vaccinia virus mCherry reporter infection, fluorescence. Potency, µM (highest dose often 36.5 µM), without a hit: at the highest dose activity change, negative = inhibition, hits mostly inhibitors. 0.63% of 310,000 active. AID 720579; calls by dose curve; tested in A549 cells; also: potency is read from the fitted curve at half-maximal effect; nearly all actives have a fitted effect of over 35% in size
HCMV antiviral = inhibitors of human cytomegalovirus; AID 1259415; 4.5% of 410,000 active; activity change, negative = inhibition, % at 57.5 µM; HFF cells, HCMV-luciferase reporter, 72 h; hits give low values; in the data active = activity change below about -60%; inconclusive = no clear call, values can overlap the other calls; inactive = above about -39%
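Two compound doses tested in HFFs infected with HCMV-luciferase, MOI 1 PFU/cell, 72 h at 37C. Lysate luminescence read with OneGlo; data normalized against buffer-only and 10uM Salinomycin inhibitor controls.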
Numbers without * were called inactive; i = inactive; ? = inconclusive; / = no result shown; [ ] = another dose, or the depositor's remark. % is scaled to controls: 0 for no effect and ±100 for the full control effect.

SMILES	HCV inhibitor	Vaccinia Venus	MARV entry inh	LASV entry inh	Vaccinia mCherry	HCMV antiviral
O=C(c1ccco1)N1CCN(Cc2cccc3ccccc23)CC1	-4%	10%	5µM*	10µM*	-14%	-16
CCOC(=O)c1ccccc1NC(=O)Cn1ncc2c1-c1ccccc1OC2	/	-11%	7%[46.1 µM]	/	-3%	15
COc1ccc(C(O)(c2ccccc2OC)C(CN2CCOCC2)c2ccccc2)cc1 (stereo unspecified)	?	-22%	11µM*	/	-25%	-26
CC(=O)c1ccc(N2CCN(C(=O)/C=C/c3ccc(S(=O)(=O)NCc4ccco4)cc3)CC2)cc1	?	-14%	?	?	-9%	-66*
Cc1cc(C)c(Cn2cnc(-c3ccc([N+](=O)[O-])cc3)c2)c(C)c1	11µM*	0%	?	-16%	i	?
CN(C)/C=C(/C(=O)c1ccccc1)n1cncn1	3%	1%	11%[46.1 µM]	10%	-7%	-28
Cc1cccc(-c2nc(Cn3c(SCc4cc(C)ccc4C)nc4ccncc43)c(C)o2)c1	/	-1%	-1%[46.1 µM]	0%[46.1 µM]	-14%	16
COC(=O)c1ccc(NC(=O)c2cc3cc(C)ccc3n2C)cc1	/	-12%	-1%[46.1 µM]	6%[46.1 µM]	-8%	-6
O=[N+]([O-])c1ccc(-c2nc(-c3ccc(F)cc3)c(-c3ccncc3)[nH]2)cc1	/	/	8.2µM*	?	/	/
c1ccc(C2(CN3CCNC[C@@H]3CC3CCCCC3)CC2)cc1	22µM*	-14%	/	/	-13%	-11
Nc1cnn(C2OC(CO)C(O)C2O)c(=O)n1 (stereo unspecified)	13%	0%	?	?	?	-64*
Cc1ccc(Cn2c(=O)n(CCCCC(=O)NCc3ccccc3Cl)c(=O)c3ccccc32)cc1	/	-23%	?	?	?	5
COCOc1ccc(-c2ncc(OCCN3CCCC3=O)nc2NC(=O)c2cc3ccccc3s2)cc1	/	-10%	/	/	35%	-101*
CCc1ccccc1NC(=O)Cn1c(=O)n(Cc2ccccc2)c(=O)c2c(C)c(C(=O)N(C)C)sc21	/	4%	/	12%[46.1 µM]	-11%	-7
O=C(NCc1cccc(Cl)c1)c1ccc2nc(N3CCOCC3)sc2c1	?	-3%	/	/	9%	-80*
CCOc1c(Cl)cc(CNc2ccc(S(N)(=O)=O)cc2)cc1OC	4%	-29%	0%	?	?	?
CC1=C(C(=O)Nc2cccnc2)C(c2ccncc2)n2nnnc2N1 (stereo unspecified)	5%	/	23%	-2%	/	-2
O=C(Nc1ccc(N2CCCCCC2)cc1)c1cccc(S(=O)(=O)N2CCOCC2)c1	2.5µM*	-24%	?	?	-22%	-74*
COc1ccc(/C=C/C(=O)Nc2ccc(-n3nncc3-c3ccccc3)cc2)cc1OC	13µM*	-24%	?	?	-6%	?
CC1CCc2c(sc3ncnc(NCc4cccnc4)c23)C1 (stereo unspecified)	25µM*	/	-1%	-3%	/	?
COc1ccc(C2CC(c3ccc(Br)cc3)=NN2C(=O)CN2CCCC2)cc1 (stereo unspecified)	10µM*	-10%[7.34 µM]	?	?	-8%[7.34 µM]	-16
CCN(CC)S(=O)(=O)c1ccc(N/N=C/c2cccnc2)nc1	0%	/	/	/	/	-23
COc1ccc(C(=O)C(CN2CCOCC2)c2ccccc2)cc1 (stereo unspecified)	?	10µM*	?	13µM*	10µM*	-99*
Cc1sc2ncn(CC(=O)Nc3ccc(C(F)(F)F)cc3)c(=O)c2c1S(=O)(=O)N1CCN(C)CC1	/	-14%	?	3%[46.1 µM]	-8%	1
CCOC(=O)CNC(=O)Cn1nc(N2CCN(c3ccccc3)CC2)ccc1=O	/	-2%	/	5%[46.1 µM]	0%	-14
SMILES	HCV inhibitor	Vaccinia Venus	MARV entry inh	LASV entry inh	Vaccinia mCherry	HCMV antiviral
COc1ccc(Nc2nccc3c2cc(-c2ccccc2OC)n3C)cc1	/	/	/	/	/	-67*
COc1ccc(OCC(=O)NNC(=O)C(=O)Nc2ccccc2)cc1	-17%	/	/	/	/	-1
CN1CCN(CC(=O)Nc2sc3c(c2C(=O)Nc2ccccc2)CCCC3)CC1	?	/	/	/	/	19
COc1ccc(N(C(=O)C(C)C)S(=O)(=O)c2cccc3cccnc23)cc1	-14%	-26%	5%	4%	?	-67*
CCOC(=O)C1CCCN(S(=O)(=O)c2ccc(C)cc2)C1 (stereo unspecified)	15%	-11%	?	-6%	-17%	30
O=C(NCCc1ccccc1)c1ccc(NC(=O)C2CCCCC2)cc1	5%	-9%	/	/	i	6
CN(Cc1nc2ccccc2c(=O)[nH]1)C(=O)c1cccc(S(=O)(=O)N2CCc3ccccc32)c1	3%	8%	?	4µM*	?	-67*
C=C1C/C(C)=C/CCc2cc(OS(=O)(=O)C(F)(F)F)ccc2-c2ccc(OC)c(OC)c21	/	/	/	/	/	-1
CN(CCC#N)Cc1cc(=O)oc2ccc3ccccc3c12	-30%	0%	-15%[46.1 µM]	21%[46.1 µM]	i	-62*
O=C(CNC(=O)c1ccc(F)cc1)N/N=C/c1cc(Br)ccc1OC(=O)/C=C/c1ccco1	10µM*	10%	/	/	?	-77*
Cc1ccc2oc(C(=O)N(Cc3sccc3C)C3CCS(=O)(=O)C3)c(C)c2c1 (stereo unspecified)	/	-16%	3.2µM*	?	i	8
CCN(CC)C(=O)CSc1nc2c(sc(=S)n2-c2ccccc2)c(=O)n1-c1ccccc1OC	?	-11%	?	?	-12%	?
NS(=O)(=O)c1ccc(CCNC(=O)c2cc(-c3cccs3)nc3ccccc23)cc1	?	-18%	7.9µM*	?	i	-39
COc1ccc(C(=O)CSc2nnc(CNc3ccc(C)cc3C)n2Cc2ccco2)cc1	6.3µM*	/	-40%	?	/	41
CN(C(=O)CSc1nc2ccc(NC(=O)c3cccc(F)c3)cc2s1)c1ccccc1	/	-29%	?	-26%[46.1 µM]	-9%	-75*
CC1Cc2ccccc2N1C(=O)CSc1nnc2c(n1)[nH]c1ccccc12 (stereo unspecified)	-5%	-5%	-13%	-11%	/	-5
COc1cccc(CNCC(O)(c2ccc(Cl)cc2)c2ccc(Cl)cc2)c1	-30%	/	18µM*	-11%	/	-3
Cc1ccccc1Nc1nc(N)nc(-c2oc3ccccc3c2C)n1	-56%	-19%	?	-4%	i	-9
CCC(C)NC(=O)c1sc2ncccc2c1-n1c(C)ccc1C (stereo unspecified)	/	-12%	/	-19%[46.1 µM]	-13%	12
Cc1cc(=O)[nH]c(SCC(=O)Nc2ccc3c(c2)CCC3)c1C#N	-3%	/	/	/	/	-77*
